RGS7-Gao – regulators of human RGS7-Galphao interaction | P09471 | Multiplexed bead flow cytometry, RGS7-Galphao binding; actives lie on both sides | binding response (% of control), % at 10 µM | 220,000 compounds, 0.35% hits | AID 1439; in the data active = binding response below about 49% or above about 150%; inconclusive = no clear call, values can overlap the other calls; inactive = in between;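 also: fluorescent Galphao held in activated GDP-AlF4 state binding bead-coupled RGS7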
Target sequence (P09471 whole entry, looked up): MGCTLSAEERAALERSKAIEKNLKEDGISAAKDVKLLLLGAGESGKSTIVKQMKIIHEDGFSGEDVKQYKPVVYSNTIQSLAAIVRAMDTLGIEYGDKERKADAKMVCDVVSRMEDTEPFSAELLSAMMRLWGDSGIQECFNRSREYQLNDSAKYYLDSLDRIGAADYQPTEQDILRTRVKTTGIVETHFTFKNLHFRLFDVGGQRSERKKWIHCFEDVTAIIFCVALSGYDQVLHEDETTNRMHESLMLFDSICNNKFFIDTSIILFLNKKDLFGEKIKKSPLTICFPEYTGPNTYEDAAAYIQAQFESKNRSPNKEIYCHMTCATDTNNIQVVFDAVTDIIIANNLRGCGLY
GSH fluor – GSH bead compound fluorescence profile | GSH beads flow cytometry, compound fluorescence 488/530 nm; hits give high values | fluorescence (KMESF) at 10 µM | 190,000 compounds, 0.25% hits | AID 1776; in the data active = fluorescence above about 89;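 also: glutathione beads carrying GST-tagged Bcl family fusion proteins plus one bare bead set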
RGS16-Gao – RGS16-Galphao interaction regulator (human); O15492+P09471; 220,000 compounds, 0.38% hits; binding response (% of control), % at 10 µM; AID 1441; bead-based flow cytometry RGS16-Galphao binding, fluorescence; actives lie on both sides; call rule not given here;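 also: Galphao activated by GDP with aluminum fluoride before binding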
Target sequence (O15492 whole entry, looked up): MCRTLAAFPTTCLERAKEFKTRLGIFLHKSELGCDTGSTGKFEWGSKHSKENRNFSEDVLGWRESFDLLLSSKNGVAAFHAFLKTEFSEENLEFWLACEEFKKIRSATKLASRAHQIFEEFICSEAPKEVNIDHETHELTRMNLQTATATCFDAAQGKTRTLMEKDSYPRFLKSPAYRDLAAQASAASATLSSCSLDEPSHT
Target sequence (P09471 whole entry, looked up): as the sequence (P09471 whole entry, looked up) above
RGS8-Gao reg – regulators of human RGS8-Galphao interaction | 220,000 compounds, 0.34% hits | AID 1423 | multiplexed bead flow cytometry, RGS8-Galphao binding; actives lie on both sides | P09471 | response (percent of control binding), % at 10 µM; in the data active = response below about 60% or above about 140%; inactive = in between;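 also: Galphao activated as the GDP aluminium fluoride complex binding bead-coupled RGS8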
RGS4-Gao reg – modulates binding of RGS4 to human Galphao. 220,000 compounds, 0.33% hits. AID 1415. binding response (% of control), % at 10 µM. Multiplexed bead flow cytometry; actives lie on both sides. P09471; in the data active = binding response below about 49% or above about 150%; inactive = in between;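 also: fluorescent Galphao activated with aluminum fluoride binding bead-coupled RGS4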
Avidin bead fluor – compound fluoresces at 488/530 nm on avidin beads; compound fluorescence 488/530 nm, flow cytometry; hits give high values; fluorescence (KMESF) at 10 µM; 220,000 compounds, 0.38% hits; in the data active = fluorescence above about 47
Large screens that a line does not name were inactive; [ ] = dose if it differs, or a comment. Compounds with a hit are over-represented: about 1.2% of the library has one in this group of screens.

Cc1ccc(/C=C/C(=O)c2ccc(N3CCOCC3)cc2)s1	none
COC(=O)CSc1nsc(SCC(=O)OC)c1C#N	Avidin bead fluor 52
Nc1nc2ccc(O)cc2s1	GSH fluor 187
COc1c2ccoc2nc2c(OC)c(OCC(OC(C)=O)C(C)(C)O)ccc12 (stereo not drawn)	none
Cc1nc2ccccc2c(=O)n1NC(=O)c1ccccc1[N+](=O)[O-]	Avidin bead fluor 49
COC(=O)c1sccc1NC(=O)CC1NCCNC1=O (stereo not drawn)	RGS7-Gao inconclusive (no result: GSH fluor)
O=C(O)C1CC=CCC1C(=O)NCc1ccc2c(c1)OCO2 (stereo not drawn)	GSH fluor 102
Cc1ccc(S(=O)(=O)Nc2n[nH]nc2C(=O)NC2CCCCC2)cc1	none
CCN(CC)c1ncc(C#N)c(N)n1	RGS7-Gao inconclusive (no result: GSH fluor)
COc1cc(C(F)(F)F)nc(-c2ccccn2)n1	RGS7-Gao inconclusive
CC(C)=NOc1cc(NC(=O)CCl)cc([N+](=O)[O-])c1	none
CC1Cc2ccccc2N1C(=O)CN1C(=O)C(=O)N(Cc2ccccc2)C1=O (stereo not drawn)	GSH fluor 260
CC(C)Nc1cc(C(F)(F)F)nc(-c2ccccn2)n1	RGS7-Gao 274[activator], RGS4-Gao reg 153[activator], Avidin bead fluor 332
Cc1ccc(Nc2nc(N)nc(CCl)n2)c(C)c1	RGS7-Gao inconclusive (no result: GSH fluor)
CCOC(=O)/C(C#N)=C(C)/C=C1\Sc2ccccc2N1CC	Avidin bead fluor 70
O=C(NC(=O)N1CCN(c2ccc([N+](=O)[O-])cn2)CC1)c1ccccc1F	RGS7-Gao inconclusive (no result: GSH fluor)
Cc1nc2ncnn2c(N2CCN(C(c3ccccc3)c3ccccc3)CC2)c1C	none
Cc1[nH]n(-c2ccccc2)c(=O)c1C=Nc1ccc(S(=O)(=O)N=C(N)N)cc1	RGS7-Gao inconclusive (no result: GSH fluor)
Cc1cccc(C)c1NC(=O)COc1cccc(/C=N/NC(=O)C(=O)NCc2ccccc2)c1	Avidin bead fluor 57
COc1ccc(C2CC(c3ccccc3)Nc3nc(N)nn32)cc1 (stereo not drawn)	Avidin bead fluor 50
Cc1cc(C(=O)NCC(=O)OC(C(=O)Nc2cc(C(F)(F)F)ccc2Cl)c2ccccc2)ccc1[N+](=O)[O-] (stereo not drawn)	GSH fluor 257
CC(=O)Nc1cc2c(=O)n(Cc3ccccc3)c(C)nc2cc1N1CCOCC1	Avidin bead fluor 52
COc1cccc(CN(C)C(=O)c2cc(COc3ccc4ncccc4c3)on2)c1	none
O=C(Nc1ccccc1N(C(=O)c1ccco1)S(=O)(=O)c1cccs1)c1ccco1	GSH fluor 275
CCOC(=O)C1=C(C)OC(N)=C(C(=O)OCC)C1c1cccnc1 (stereo not drawn)	none
O=C(Cn1nc2n(c1=O)-c1ccccc1SC2)N/N=C/c1cccnc1	RGS7-Gao inconclusive (no result: GSH fluor)
CCOC(=O)c1ccc(S(=O)(=O)N2CCN(CC(=O)NC(=O)NC3CCCCC3)CC2)cc1	RGS7-Gao 176[activator], RGS16-Gao 185[activator], RGS8-Gao reg 152[activator], RGS4-Gao reg 188[activator]
CCOc1ccc(C(=O)/C=C/c2cc(OC)c(OC)c(OC)c2)cc1	RGS7-Gao inconclusive
Brc1ccc(-c2ccc(/C=N/Nc3nc4ccccc4[nH]3)o2)cc1	none
CCc1ccc(NC(=O)C(=O)NCc2ccccn2)cc1	none
Cc1ccccc1-n1nc(C(=O)O)c(C)c(C#N)c1=O	GSH fluor 255
COc1ccc(Cl)cc1N1C(=O)CC(N2CCc3ccccc32)C1=O (stereo not drawn)	GSH fluor 264
O=C(C1CCN(S(=O)(=O)N2CCC3(CC2)OCCO3)CC1)N1CCC(Cc2ccccc2)CC1	RGS7-Gao 298[activator], RGS16-Gao 526[activator], RGS4-Gao reg 387[activator], Avidin bead fluor 233
CCC1(CC)Cc2ccccc2C(N)=C1C#N	Avidin bead fluor 63
CCOc1ccccc1NC(=O)c1cc(SC)ccc1Cl	none
Cc1cc(C)n(-c2ncnc3sc4c(c23)CCCC4)n1	none
CCOC(=O)NC(CC(=O)O)c1ccc(OC)c(OC)c1 (stereo not drawn)	GSH fluor 259
CNC(=O)c1c(NC(=O)c2cc(-c3cc(C)c(C)cc3O)n[nH]2)sc2c1CCCC2	RGS7-Gao inconclusive (no result: GSH fluor)
COc1ccc(CNC(=O)COC(=O)CCc2c[nH]c3ccccc23)cc1	none
CCCn1nc2cc(C(=O)NCCc3ccc(C)cc3)ccc2c1OCC	Avidin bead fluor 63
CC(C)[C@H](NC(=O)NCc1ccc(F)cc1)C(=O)O	RGS7-Gao inconclusive (no result: GSH fluor)
CCn1c(C)cc2c(c1=O)C(c1ccc3c(c1)OCO3)C(C#N)=C(N)O2 (stereo not drawn)	Avidin bead fluor 63
O=C(Nc1cccc2ccccc12)N1CCOCC1	none
COc1ccc(OCC(=O)O/N=C(\N)Cc2ccc(Cl)cc2)cc1	Avidin bead fluor 54
CCN(C(=O)Cn1cnc2cc([N+](=O)[O-])ccc2c1=O)C1CCS(=O)(=O)C1 (stereo not drawn)	none
COC(=O)C(C)N1C(=O)S/C(=C/c2cc(C)n(-c3ccccn3)c2C)C1=O (stereo not drawn)	GSH fluor 267
O=C(O[C@@H]1Cc2c(O)cc(O)cc2O[C@@H]1c1cc(O)c(O)c(O)c1)c1cc(O)c(O)c(O)c1	RGS7-Gao 31.7, RGS8-Gao reg 56.5, RGS4-Gao reg 47.9
O=C(Nc1ccc(Cl)cc1)NC1CCS(=O)(=O)C1 (stereo not drawn)	none
O=C(COc1ncnc2ccccc12)N1CCN(S(=O)(=O)c2ccccc2)CC1	none
S=C(Nc1cccc2ccccc12)NN1CCOCC1	Avidin bead fluor 47
S=C(NCCc1ccccc1)Nc1c(Cl)cccc1Cl	RGS7-Gao inconclusive (no result: GSH fluor)
C=CCNC(=S)N1CCN(c2ncc(C(F)(F)F)cc2Cl)CC1	RGS7-Gao inconclusive (no result: GSH fluor)
Cc1nn(C(=O)c2cccs2)c(C)c1CN1C(=O)c2ccccc2C1=O	none
Cc1cc(C(=O)OCC(=O)NC(C)C)c(C)o1	GSH fluor 269
CC1=CCC(C(=O)O)C(C(=O)Nc2nc3ccc(S(C)(=O)=O)cc3s2)C1 (stereo not drawn)	GSH fluor 92
CC(C)CC(=O)Nc1ccc(-c2nnn(CC(=O)NCc3ccco3)n2)cc1	none
C/C(O)=c1/ccc2cccc3nc(C)nc1c23	Avidin bead fluor 48
Brc1cc(Cc2nnc(-c3ccccc3)o2)c(Br)s1	RGS7-Gao inconclusive (no result: GSH fluor)
Cc1ccc(S(C)(=O)=N/C=C2\C(=O)c3sccc3N(C)S2(=O)=O)cc1 (stereo not drawn)	RGS7-Gao inconclusive (no result: GSH fluor)
CC(C)(CNS(=O)(=O)c1ccc(F)cc1)CNS(=O)(=O)c1ccc(F)cc1	Avidin bead fluor 51
Cn1c(-c2cccc(Br)c2)cnc1NCc1cccnc1	none
Cn1c(N)c(C(=O)CSc2nc3ccccc3c(=O)n2Cc2ccccc2)c(=O)n(C)c1=O	RGS7-Gao inconclusive, Avidin bead fluor 49 (no result: GSH fluor)

Source: PubChem BioAssay (NMMLSC)
